Measurements as given in PubChem BioAssay AID493098 (Sanford-Burnham Center for Chemical Genomics, 2011).
Hit rate of the full screen: of about 340,000 compounds, about 1,700 (0.5%) were called active.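 The calls were made as follows: active = compounds whose inhibition of the agonist-driven luminescence signal at 20 µM reaches about 50% (limit read from the data); inactive = the rest.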 Only a selection was taken, and actives are over-represented in it overall.

Biological target: C-C chemokine receptor type 6 (Homo sapiens) (UniProt P51684)
Sequence (P51684 whole entry, looked up): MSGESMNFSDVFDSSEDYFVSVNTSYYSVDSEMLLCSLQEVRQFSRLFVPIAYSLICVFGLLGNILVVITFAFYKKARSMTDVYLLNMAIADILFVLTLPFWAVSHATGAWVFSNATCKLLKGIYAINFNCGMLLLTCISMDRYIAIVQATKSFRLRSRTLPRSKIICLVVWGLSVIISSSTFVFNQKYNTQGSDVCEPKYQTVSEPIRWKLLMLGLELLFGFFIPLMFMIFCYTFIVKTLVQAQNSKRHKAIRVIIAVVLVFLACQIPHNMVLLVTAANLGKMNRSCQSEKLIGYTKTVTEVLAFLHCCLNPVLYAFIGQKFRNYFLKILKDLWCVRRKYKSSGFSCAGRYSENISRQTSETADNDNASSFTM
Assay: blockers of CCL20-driven beta-arrestin recruitment to CCR6 – cell-based, CHO-K1, luminescence, uHTS, primary screen (AID 493098);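 also: cells stimulated with CCL20 at 14 nM final; plate controls were DMSO with CCL20 for no effect and DMSO without agonist for full effect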
Settings: CHO-K1 CCR6 PathHunter beta-arrestin, CCL20-stimulated, at 20 µM, active compounds read high

inhibition, active:
CCOC(=O)c1cnc(Nc2nc3ccccc3o2)nc1CSC(=S)N1CCCCC1 66.8%, COc1ccc2nc(Nc3nc(-c4cc5ccccc5oc4=O)cs3)sc2c1 54.4%, Cc1cccc(-n2c(O)c(C=Nc3ccccc3N)c(=O)[nH]c2=O)c1 88.4%, CCC(=C/c1sc2ccc3ccccc3c2[n+]1C)/C=C1\Sc2ccc3ccccc3c2N1C 66.6%, Oc1ccc(N=Nc2nccs2)c(O)c1 67%, Cc1c(NC(=O)CSc2cccc3cccnc23)c(=O)n(-c2ccccc2)n1C 59.7%, CC1CC2=C(CC1/C=N/NC(N)=S)C(C)(C)CCC2 (configuration not stated) 76.2%

inhibition, inactive:
Cc1ccc(N=Cc2c(O)n(-c3nccs3)c(=O)c3ccccc23)c(C)c1 17.6%, O=C(COC(=O)c1cc(S(=O)(=O)N2CCOCC2)ccc1Cl)NCCc1ccccc1 9.32%, Cc1ccc(S(=O)(=O)N2CCN(C)CC2)cc1 13.6%, CCOC(=O)c1c(C)[nH]c(C)c1S(=O)(=O)NCCCc1ccco1 0.21%, N#C/C(=C\C1=C(N2CCOCC2)C(=C\c2ccccc2)/CC1)C(=O)Nc1ccccc1F 37.8%, COCCn1c(SCC(=O)Nc2nc(C)cs2)nnc1C(C)C -5.85%, COC(=O)c1sc(-c2ccc(C(C)(C)C)cc2)cc1NC(=O)/C=C/C(=O)O -1.25%, CCCN(C(=O)COC(=O)CNS(=O)(=O)c1ccc(NC(C)=O)cc1)C1CCS(=O)(=O)C1 (configuration not stated) 4.25%, CC1(C)CC[C@]2(C(=O)O)CC[C@]3(C)C(=CCC4[C@@]5(C)CC[C@H](O)C(C)(C)C5[C@H](O)C[C@]43C)[C@@H]2C1 (some centres not stated) -0.24%, NS(=O)(=O)c1ccc(CCNS(=O)(=O)c2cccc3cccnc23)cc1 12.6%, CN(C)/C=N/c1cc(=O)n(C)c(=O)n1CC1CC1 -0.5%, Cc1ccccc1N1C(=O)C2ON(c3ccccc3)C(c3ccncc3)C2C1=O (configuration not stated) -6.39%, COc1ccc(Nc2cc(=O)n(-c3ccccc3)c3c2c(=O)n(C)c(=O)n3C)cc1 2.01%, CCN(CC)CCCSc1nc2ccccc2s1 -12.8%, O=C(Nc1cccc([N+](=O)[O-])c1)Nn1cnnc1 12.5%, CN(/N=C/c1ccccc1)C(=S)c1ccccc1 23.9%, Cc1cccc(N(C)C(=O)c2cc(S(=O)(=O)N3CCCCC3)c[nH]2)c1 -9.41%, Cc1nc(C)c(-c2nnc(-c3cccc(S(=O)(=O)N(C)C)c3)o2)cc1C(=O)NN 8.51%, COc1ccc(C(=O)NCC(=O)N/N=C/c2cccnc2)cc1 -3.8%, Cc1cccc(N2C(=O)CC(SC(N)=Nc3ccccc3)C2=O)c1 (configuration not stated) 5.48%, CSCCC(NC(=O)COc1ccccc1)C(=O)OCc1ccc(Cl)cc1 (configuration not stated) -15.3%, Cc1nc2nc(C)c(NS(=O)(=O)c3ccc(C(C)(C)C)cc3)c(=O)n2[nH]1 6.13%, CC1(C)C=Cc2c(ccc3c2OC[C@@H](c2ccc(O)cc2O)C3)O1 -20.6%, COc1ccc(NC(=O)COC(=O)c2ccc(NS(=O)(=O)/C=C/c3ccccc3)cc2)cc1 21.3%, CCOc1ccc(C(=O)Nc2nccs2)cc1[N+](=O)[O-] 4.46%
